Data published in PubChem BioAssay.
Active and inactive are the calls of the source. Unless noted, how the calls were made is not given here.

Experiments:
[1] = tested on: Wnt5a (protein binding on small-molecule microarray); assay: Wnt5a binders on small-molecule microarray, primary screen, biophysical, 635/667 nm fluorescence (AID 1142); details: 635 nm fluorescence, higher = more signal;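 further: fluorescence read at 667 nm with signal to noise per printed feature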
[2] = cell viability in Huh7 cells, primary screen, cytotoxicity control for HCV replication inhibitor project, CellTiter-Glo luminescence, basal, 48 h (AID 1143); details: Huh7 HCV replicon, higher = more signal, called active from +8 up or from −8 down;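 further: Huh7 hepatoma cells carrying a hepatitis C replication reporter with no stimulus; test concentration not given here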
[3] = P. aeruginosa biofilm formation inhibitors, primary screen, PAO1 strain, BacTiter-Glo luminescence, LB-PBS (AID 1144); details: 12 h, higher = more signal
[4] = CREB reporter modulators without forskolin, primary screen, cell-based, PC12, CRE-LacZ reporter, unstimulated (AID 1145); details: no forskolin, luminescence, 4.5 h, higher = more signal, called active from +8 up or from −8 down
[5] = CREB reporter modulators under forskolin, primary screen, cell-based, PC12, CRE-LacZ reporter, forskolin-stimulated (AID 1146); details: luminescence, 4.5 h, higher = more signal, called active from +8 up or from −8 down;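 further: PC12 cells with 6xCRE LacZ reporter stimulated by forskolin 10 µM; beta-galactosidase reporter signal reflecting CREB driven transcription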
[6] = molecular target: Streptavidin (Streptomyces avidinii) (UniProt P22629); assay: streptavidin binders on small-molecule microarray, primary screen, artefact control for SMM compound annotation, biophysical, 635/667 nm fluorescence (AID 1147); details: streptavidin binding, higher = more signal;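 further: signal reflects streptavidin binding to arrayed compounds as a control protein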
Streptavidin (Streptomyces avidinii), sequence (P22629 whole entry, looked up): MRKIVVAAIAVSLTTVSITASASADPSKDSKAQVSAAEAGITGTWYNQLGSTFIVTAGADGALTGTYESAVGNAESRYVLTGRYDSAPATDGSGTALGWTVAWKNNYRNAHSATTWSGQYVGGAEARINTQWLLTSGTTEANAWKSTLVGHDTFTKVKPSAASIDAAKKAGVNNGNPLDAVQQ

[7] = small-molecule binders of probe aInhba, primary screen, biochemical, small-molecule microarray, 635/667 nm fluorescence (AID 1148); details: higher = more signal;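 further: score merges 667nm spot fluorescence with signal-to-noise for antibody binding to printed compounds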
Torsin-1A (Homo sapiens) [8] = molecular target: Torsin-1A (Homo sapiens) (UniProt O14656); assay: torsin A binders from cell lysate, primary screen, small-molecule microarray, wild-type, 635/667 nm (AID 1149); details: COS7 hTOR1A-WT lysate, 635 nm fluorescence, higher = more signal
Torsin-1A (Homo sapiens), sequence (O14656 whole entry, looked up): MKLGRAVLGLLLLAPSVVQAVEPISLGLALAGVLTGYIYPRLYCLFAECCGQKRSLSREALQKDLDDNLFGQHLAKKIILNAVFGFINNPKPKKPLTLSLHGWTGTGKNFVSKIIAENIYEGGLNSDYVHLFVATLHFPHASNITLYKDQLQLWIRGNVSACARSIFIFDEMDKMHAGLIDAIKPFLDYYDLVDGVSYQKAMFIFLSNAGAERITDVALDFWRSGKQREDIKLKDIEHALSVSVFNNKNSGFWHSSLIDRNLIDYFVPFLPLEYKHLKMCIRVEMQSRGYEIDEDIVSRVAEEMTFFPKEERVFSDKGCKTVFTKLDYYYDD

Torsin-1A (Homo sapiens) [9] = molecular target: Torsin-1A (Homo sapiens) (UniProt O14656); assay: small-molecule binders of mutant TOR1A in lysate, primary screen, cell lysate, small-molecule microarray, COS7 lysate, 635/667 nm fluorescence (AID 1150); details: COS7 hTOR1A mutant lysate, 635 nm fluorescence, higher = more signal;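 further: score pools 667 nm emission and signal to noise measuring lysate protein binding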
[10] = tested on: Sonic hedgehog protein (Shh); assay: small-molecule binders of Shh protein, primary screen, biochemical, small-molecule microarray, 635/667 nm fluorescence (AID 1151); details: small-molecule microarray binding, 635 nm fluorescence; higher = more signal;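 further: Shh protein binding to compounds spotted on small-molecule microarray slides; score combines spot fluorescence intensity with signal-to-noise across triplicate slides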
[11] = E. coli DRC41 culture turbidity changes, primary screen, E. coli filamentation inducer project, strain DRC41, OD650, 48 h (AID 1152);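 further: E. coli MC1000 strain DRC41 lacking acrAB efflux pump and sulA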; details: E. coli DRC41 (acrAB sulA), higher = more signal, called active from +8 up or from −8 down
[12] = small-molecule binders of probe aLefty1, primary screen, biochemical, small-molecule microarray, 635/667 nm fluorescence (AID 1153); details: higher = more signal;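 further: score merges spot fluorescence with signal-to-noise ratio from the scanned slide images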
[13] = PSAC antagonists in infected red cells, primary screen, cell-based, P. falciparum Indochina, OD700, 1 h (AID 1154); details: P. falciparum Indochina infected RBC osmotic lysis, higher = more signal, called active from +8 up or from −8 down
[14] = PSAC antagonists in infected red cells, primary screen, cell-based, P. falciparum Indochina, OD700, 2 h (AID 1155);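 further: lysis reports solute entry through the parasite surface anion channel PSAC; channel blockers reduce lysis of infected cells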; details: P. falciparum Indochina infected erythrocytes, osmotic lysis OD700; higher = more signal, called active from +8 up or from −8 down
[15] = osmotic lysis modulators in infected erythrocytes, primary screen, PSAC antagonist project, cell-based, P. falciparum Indochina, OD700, 3 h (AID 1156); details: higher = more signal, called active from +8 up or from −8 down
[16] = PSAC antagonists in infected red cells, primary screen, cell-based, P. falciparum Indochina, OD700, 18 h (AID 1157); details: P. falciparum Indochina infected erythrocytes, osmotic lysis OD700, 18 h; higher = more signal, called active from +8 up or from −8 down
[17] = modulators of S6 phosphorylation in cells, primary screen, cell-based, A549, cytoblot, luminescence, serum-stimulated (AID 1158); details: A549 phospho-S6 cytoblot, 5 h, higher = more signal;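 further: serum-stimulated A549 lung adenocarcinoma cells; signal is phosphorylated S6 detected by cytoblot immunostaining with HRP secondary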
[18] = molecular target: NADPH oxidase 2 (Homo sapiens) (UniProt P04839); assay: NOX2-dependent H2O2 signal modulators, primary screen, NOX inhibitor project, cell-based, HEK293-NOX2, PMA-stimulated, Amplex Red fluorescence (AID 1159); details: 45 min, higher = more signal, called active from +8 up or from −8 down; further: test concentration not given here
NADPH oxidase 2 (Homo sapiens), sequence (P04839 whole entry, looked up): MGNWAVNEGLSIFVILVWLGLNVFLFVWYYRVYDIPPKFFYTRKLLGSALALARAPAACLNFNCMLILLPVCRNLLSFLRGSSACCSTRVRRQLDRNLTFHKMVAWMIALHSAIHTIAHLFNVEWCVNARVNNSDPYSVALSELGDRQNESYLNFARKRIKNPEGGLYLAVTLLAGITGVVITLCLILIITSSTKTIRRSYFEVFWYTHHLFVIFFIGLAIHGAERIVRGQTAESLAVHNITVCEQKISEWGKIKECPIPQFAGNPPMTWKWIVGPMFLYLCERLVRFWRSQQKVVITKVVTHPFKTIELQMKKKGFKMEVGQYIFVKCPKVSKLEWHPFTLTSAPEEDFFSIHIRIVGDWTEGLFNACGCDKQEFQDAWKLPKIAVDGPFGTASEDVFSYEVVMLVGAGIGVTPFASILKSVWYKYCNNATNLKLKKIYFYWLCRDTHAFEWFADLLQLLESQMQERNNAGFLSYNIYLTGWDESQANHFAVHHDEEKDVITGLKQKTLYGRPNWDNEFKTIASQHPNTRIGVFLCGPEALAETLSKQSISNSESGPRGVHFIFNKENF

[19] = molecular target: NADPH oxidase 4 (Homo sapiens) (UniProt Q9NPH5); assay: NOX4-dependent H2O2 signal modulators, primary screen, NOX inhibitor project, cell-based, HEK293-NOX4, tetracycline-induced, Amplex Red fluorescence (AID 1160); details: 45 min, higher = more signal, called active from +8 up or from −8 down
NADPH oxidase 4 (Homo sapiens), sequence (Q9NPH5 whole entry, looked up): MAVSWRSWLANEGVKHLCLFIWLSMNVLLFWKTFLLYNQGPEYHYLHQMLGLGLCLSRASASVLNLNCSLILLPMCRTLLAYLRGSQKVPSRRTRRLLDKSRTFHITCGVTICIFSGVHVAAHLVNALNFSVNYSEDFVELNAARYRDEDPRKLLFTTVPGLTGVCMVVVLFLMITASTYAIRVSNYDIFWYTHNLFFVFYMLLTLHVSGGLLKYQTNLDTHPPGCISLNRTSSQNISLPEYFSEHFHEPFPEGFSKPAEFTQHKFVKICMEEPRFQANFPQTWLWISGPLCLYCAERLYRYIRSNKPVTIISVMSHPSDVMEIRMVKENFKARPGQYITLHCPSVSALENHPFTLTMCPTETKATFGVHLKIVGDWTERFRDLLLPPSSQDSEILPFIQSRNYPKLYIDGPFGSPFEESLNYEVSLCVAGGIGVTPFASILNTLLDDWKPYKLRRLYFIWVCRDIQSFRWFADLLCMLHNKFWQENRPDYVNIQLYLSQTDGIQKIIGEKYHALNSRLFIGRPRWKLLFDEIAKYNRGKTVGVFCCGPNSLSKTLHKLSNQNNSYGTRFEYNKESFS

[20] = molecular target: NADPH oxidase 5 (Homo sapiens) (UniProt Q96PH1); assay: NOX5-dependent H2O2 signal modulators, primary screen, NOX inhibitor project, cell-based, HEK293-NOX5, Amplex Red fluorescence (AID 1161); details: HEK293-NOX5, ionomycin, 45 min, higher = more signal
NADPH oxidase 5 (Homo sapiens), sequence (Q96PH1 whole entry, looked up): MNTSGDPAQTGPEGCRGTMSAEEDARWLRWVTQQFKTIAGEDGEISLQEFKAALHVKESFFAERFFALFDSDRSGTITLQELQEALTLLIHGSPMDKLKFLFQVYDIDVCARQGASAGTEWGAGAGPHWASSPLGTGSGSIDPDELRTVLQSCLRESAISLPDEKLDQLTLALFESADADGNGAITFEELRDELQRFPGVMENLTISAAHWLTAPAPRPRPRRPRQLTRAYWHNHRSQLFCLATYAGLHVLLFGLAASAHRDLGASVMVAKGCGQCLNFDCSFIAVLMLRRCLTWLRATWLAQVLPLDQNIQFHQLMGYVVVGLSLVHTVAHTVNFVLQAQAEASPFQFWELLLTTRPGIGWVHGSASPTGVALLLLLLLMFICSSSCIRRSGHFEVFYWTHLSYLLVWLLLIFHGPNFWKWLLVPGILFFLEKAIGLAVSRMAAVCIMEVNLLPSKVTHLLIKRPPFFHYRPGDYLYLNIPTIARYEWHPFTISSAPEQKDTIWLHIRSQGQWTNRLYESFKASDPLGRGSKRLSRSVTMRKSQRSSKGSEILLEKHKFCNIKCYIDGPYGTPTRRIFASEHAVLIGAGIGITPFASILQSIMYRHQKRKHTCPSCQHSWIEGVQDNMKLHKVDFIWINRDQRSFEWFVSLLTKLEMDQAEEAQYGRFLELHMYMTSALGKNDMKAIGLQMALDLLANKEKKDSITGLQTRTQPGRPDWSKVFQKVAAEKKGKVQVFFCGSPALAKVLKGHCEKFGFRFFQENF

C=C(COC)/C(=C/C[C@@H](OC(=O)c1ccncc1)c1ccccc1OCCO)c1cc(C(=O)OC)ccc1OC
composite z-score [1]: -0.146 | z-score [2]: -1.88 (inactive) | z-score [3]: 0.454 (inactive) | z-score [4]: 14.7 (active) | z-score [5]: 3.84 (inactive) | composite z-score [6]: -0.409 | composite z-score [7]: -0.0762 | composite z-score (Torsin-1A (Homo sapiens) [8]): 0.758 | composite z-score (Torsin-1A (Homo sapiens) [9]): -0.103 | composite z-score [10]: 0.249 | z-score [11]: 0.132 (inactive) | composite z-score [12]: -0.0654 | z-score [13]: 23.5 (active) | z-score [14]: 6 (inactive) | z-score [15]: 1.74 (inactive) | z-score [16]: 1.02 (inactive) | z-score [17]: 0.171 | z-score [18]: -0.97 (inactive) | z-score [19]: -1.4 (inactive) | z-score [20]: -2.07

COc1ccc(C(O)C2C=CC3C(=O)N(c4ccccc4)C(=O)C3N2Nc2ccc(C(C)C)cc2)c2ccccc12 (stereo not given)
composite z-score [1]: 0.295 | z-score [2]: 0.0927 (inactive) | z-score [3]: -1.88 (inactive) | z-score [4]: 0.632 (inactive) | z-score [5]: -0.557 (inactive) | composite z-score [6]: 1.92 | composite z-score [7]: 0.216 | composite z-score (Torsin-1A (Homo sapiens) [8]): 0.724 | composite z-score (Torsin-1A (Homo sapiens) [9]): 1.01 | composite z-score [10]: -0.328 | z-score [11]: -0.534 (inactive) | composite z-score [12]: 0.4 | z-score [13]: 1.68 (inactive) | z-score [14]: 1.35 (inactive) | z-score [15]: 0.155 (inactive) | z-score [16]: 1.27 (inactive) | z-score [17]: -1.09 | z-score [18]: 0.373 (inactive) | z-score [19]: -2.59 (inactive) | z-score [20]: -3.17

C=C(COC)C(=O)CC[C@H](OC(=O)c1cccnc1)c1ccc(CO)o1
composite z-score [1]: 0.196 | z-score [2]: -0.319 (inactive) | z-score [3]: 0.312 (inactive) | z-score [4]: 0.522 (inactive) | z-score [5]: 0.756 (inactive) | composite z-score [6]: -0.184 | composite z-score [7]: 0.13 | composite z-score (Torsin-1A (Homo sapiens) [8]): 2.19 | composite z-score (Torsin-1A (Homo sapiens) [9]): -0.0291 | composite z-score [10]: 1.41 | z-score [11]: -0.471 (inactive) | composite z-score [12]: -0.147 | z-score [13]: 0.904 (inactive) | z-score [14]: 0.0112 (inactive) | z-score [15]: -0.376 (inactive) | z-score [16]: 0.063 (inactive) | z-score [17]: -0.262 | z-score [18]: 0.337 (inactive) | z-score [19]: -0.159 (inactive) | z-score [20]: 0.221

C=CCOC(=O)[C@H]1[C@@H]2C(=O)O[C@@H](c3ccccc3)[C@@H](c3ccccc3)N2[C@@H](c2ccc(OCCOC(=O)[C@H]3C[C@H]4C(=O)N[C@@H](CCCCNC(C)=O)C(=O)N4[C@H]3c3cccc(OCCO)c3)cc2)[C@]12C(=O)Nc1ccc(I)cc12
composite z-score [1]: 1.28 | z-score [2]: -2.16 (inactive) | z-score [3]: 0.437 (inactive) | z-score [4]: 0.557 (inactive) | z-score [5]: 0.133 (inactive) | composite z-score [6]: 0.0123 | composite z-score [7]: -0.431 | composite z-score (Torsin-1A (Homo sapiens) [8]): 0.96 | composite z-score (Torsin-1A (Homo sapiens) [9]): 0.763 | composite z-score [10]: 2.46 | z-score [11]: 0.831 (inactive) | composite z-score [12]: -0.625 | z-score [13]: 1.81 (inactive) | z-score [14]: -0.285 (inactive) | z-score [15]: 1.31 (inactive) | z-score [16]: -1.61 (inactive) | z-score [17]: 0.112 | z-score [18]: -0.224 (inactive) | z-score [19]: 0.68 (inactive) | z-score [20]: -0.174

COc1ccc([Si](C)(C)[C@@H]2[C@@H](CCn3cc([C@H](O)c4ccccc4)nn3)O[C@]3(C(=O)N(Cc4cccc(N5C(=O)c6cccc7cccc5c67)c4)c4ccccc43)[C@H]2C)cc1
composite z-score [1]: -0.537 | z-score [2]: -3.34 (inactive) | z-score [3]: 0.692 (inactive) | z-score [4]: 0.0031 (inactive) | z-score [5]: 0.471 (inactive) | composite z-score [6]: -0.0465 | composite z-score [7]: -0.0963 | composite z-score (Torsin-1A (Homo sapiens) [8]): -1.06 | composite z-score (Torsin-1A (Homo sapiens) [9]): -0.526 | composite z-score [10]: 0.454 | z-score [11]: -0.603 (inactive) | composite z-score [12]: 0.0056 | z-score [13]: 1.8 (inactive) | z-score [14]: 0.662 (inactive) | z-score [15]: 1.1 (inactive) | z-score [16]: 0.794 (inactive) | z-score [17]: -0.256 | z-score [18]: 1.08 (inactive) | z-score [19]: 1.48 (inactive) | z-score [20]: 2.2

CC1CC/C=C\[C@H]2OC34C=CCN(C(C)(C)C)C(=O)[C@H]3N(C(CO)C(C)C)C(=O)[C@@H]4C2C(=O)O1 (stereo not given in full)
composite z-score [1]: 0.0295 | z-score [2]: 0.0336 (inactive) | z-score [3]: 1.4 (inactive) | z-score [4]: -0.354 (inactive) | z-score [5]: 0.46 (inactive) | composite z-score [6]: -0.324 | composite z-score [7]: -0.128 | composite z-score (Torsin-1A (Homo sapiens) [8]): 0.0733 | composite z-score (Torsin-1A (Homo sapiens) [9]): 0.931 | composite z-score [10]: 0.774 | z-score [11]: -0.281 (inactive) | composite z-score [12]: -0.142 | z-score [13]: 0.462 (inactive) | z-score [14]: 0.451 (inactive) | z-score [15]: 0.44 (inactive) | z-score [16]: 0.404 (inactive) | z-score [17]: -0.248 | z-score [18]: 1.31 (inactive) | z-score [19]: -0.568 (inactive) | z-score [20]: 2.34

COCCOC(=O)N1C(=O)[C@@]2(c3cc(C#CCC(C(=O)OC)C(=O)OC)ccc31)[C@H](c1ccc(O)cc1)N1[C@H](c3ccccc3)[C@H](c3ccccc3)OC(=O)[C@H]1[C@@H]2C(=O)NC[C@H](O)c1ccccc1
composite z-score [1]: 0.295 | z-score [2]: -2.04 (inactive) | z-score [3]: -0.0824 (inactive) | z-score [4]: -0.231 (inactive) | z-score [5]: -0.196 (inactive) | composite z-score [6]: 1.7 | composite z-score [7]: -0.0774 | composite z-score (Torsin-1A (Homo sapiens) [8]): 0.941 | composite z-score (Torsin-1A (Homo sapiens) [9]): 0.468 | composite z-score [10]: 0.49 | z-score [11]: 1.47 (inactive) | composite z-score [12]: -0.159 | z-score [13]: 1.67 (inactive) | z-score [14]: 0.223 (inactive) | z-score [15]: -5.49 (inactive) | z-score [16]: -0.0973 (inactive) | z-score [17]: -0.158 | z-score [18]: 1.72 (inactive) | z-score [19]: 0.876 (inactive) | z-score [20]: 1.32

C=CCN1C(=O)[C@]2(O[C@H](CCO)[C@@H]([Si](C)(C)c3ccc(OC)cc3)[C@@H]2C)c2cc(N3C(=O)COc4ccccc43)ccc21
composite z-score [1]: 0.01 | z-score [2]: -8.07 (active) | z-score [3]: 0.518 (inactive) | z-score [4]: 27.2 (active) | z-score [5]: -3.5 (inactive) | composite z-score [6]: 0.435 | composite z-score [7]: -0.0245 | composite z-score (Torsin-1A (Homo sapiens) [8]): -0.339 | composite z-score (Torsin-1A (Homo sapiens) [9]): 0.072 | composite z-score [10]: 1.18 | z-score [11]: 0.512 (inactive) | composite z-score [12]: 0.142 | z-score [13]: 6.04 (inactive) | z-score [14]: 2.56 (inactive) | z-score [15]: -0.398 (inactive) | z-score [16]: 0.742 (inactive) | z-score [17]: 2.03 | z-score [18]: 0.617 (inactive) | z-score [19]: 0.0613 (inactive) | z-score [20]: -1.94
